Laboratory results taken from PubChem BioAssay (NCI).
The panel holds about 83,000 compounds, 20% with a hit somewhere; the sample as a whole holds those more often.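 Results are percent growth after 48 hours of single-concentration exposure. 100 means growth as in untreated cells, lower positive values show inhibition; negative values down to -100 show cell death.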 Unmarked numbers belong to inactive results. Calls of active or inactive are those of the source. How the source made its calls: active means growth percent below 10; inactive means the rest.

Legend:
Assay in all cases: NCI-60 one-dose screen, 48 h (100 = growth as untreated, 0 = no growth, -100 = all killed)
Details in all cases: 10 µM unless noted
HCT-15 colon = tested on: HCT-15 colon
HT29 colon = tested on: HT29 colon
SNB-75 CNS = tested on: SNB-75 CNS
SNB-19 CNS = tested on: SNB-19 CNS
U251 CNS = tested on: U251 CNS
PC-3 prostate = tested on: PC-3 prostate
SK-MEL-5 melanoma = tested on: SK-MEL-5 melanoma
UACC-62 melanoma = tested on: UACC-62 melanoma
LOX IMVI melanoma = tested on: LOX IMVI melanoma
SK-MEL-28 melanoma = tested on: SK-MEL-28 melanoma

| SMILES | growth (HCT-15 colon) | growth (HT29 colon) | growth (SNB-75 CNS) | growth (SNB-19 CNS) | growth (U251 CNS) | growth (PC-3 prostate) | growth (SK-MEL-5 melanoma) | growth (UACC-62 melanoma) | growth (LOX IMVI melanoma) | growth (SK-MEL-28 melanoma) |
| --- | --- | --- | --- | --- | --- | --- | --- | --- | --- | --- |
| CC(C)CC(NC(=O)C(CCCN=C(N)N)NC(=O)OCc1ccccc1)C(=O)NC(CNC(=O)/C=C/c1ccccc1)C(C)C (stereo not given) | 96.5% | 109% | 84.5% | 99.9% | 106% | 89.2% | 106% | 102% | 94.8% | 93.5% |
| O=C1/C(=C\c2cccn2C(=O)c2ccccc2)c2ccccc2N1c1c(Cl)cccc1Cl | 64.7% | 70% | 71.9% | 87.7% | 72.8% | 73.9% | 83% | 59.1% | 37.5% | 74.1% |
| COc1ccc(C2C3=C(COC3=O)N(CCO)c3cc(OC)c(OC)cc32)cc1 (stereo not given) | 98.9% | 95.1% | 93.3% | 109% | 101% | 106% | 100% | 107% | 101% | 115% |
| COC(=O)c1cc2oc(/C=N/NC(=O)c3cc4oc(-c5cccc(C(F)(F)F)c5)cc4[nH]3)cc2n1Cc1ccccc1 | 98.1% | 104% | 84.4% | 112% | 101% | 90.3% | 108% | 83.4% | 97.6% | 113% |
| COc1cc(Cn2c(-c3ccccc3)cc3c2-c2oncc2CC3)cc(OC)c1OC | 27.6% | 4.59% (active) | -17.3% (active) | 44.5% | 24.1% | 20.6% | 18.4% | 47.5% | 39.4% | 49.7% |
| CCN(CC)Cc1cc(Nc2ccnc3cc(Cl)ccc23)cc(-c2ccc(Cl)cc2)c1O | 25.2% | 22.7% | -35.9% (active) | 32.8% | 0.662% (active) | 25.2% | -49.6% (active) | 60.8% | 0.179% (active) | 46% |
| C=CCOc1c(Br)cc(Br)cc1Br | 62.9% | 104% | 60.7% | 50.5% | 46.8% | 65.8% | 59% | 37.2% | 64.4% | 77.8% |
| OC(c1cc2c(Cl)cc(Cl)cc2c2cc(C(F)(F)F)ccc12)C1CCCCN1 (stereo not given) | -66.8% (active) | -80.5% (active) | -91% (active) | -72.8% (active) | -93% (active) | -84% (active) | 8.25% (active) | -72.4% (active) | -66.2% (active) | -75.4% (active) |
| CC(C)N1CCN(c2ccncc2S(=O)(=O)N2CCN(C)CC2)CC1 | 97.6% | 102% | 80.6% | 98.7% | 98.8% | 114% | 100% | 108% | 97.4% | 114% |
| O=[N+]([O-])c1cccc([I+]c2ccccc2)c1 | 52.5% | 27.3% | 46.9% | 71.3% | 52.1% | 59.1% | -2.62% (active) | 52.2% | 36.2% | 61.5% |
| Cc1n(Cc2ccc3ccccc3n2)cc[n+]1Cc1ccc2ccccc2c1 | 86.8% | 6.64% (active) | -2.2% (active) | 7.14% (active) | 14% | 10.4% | -87.6% (active) | -26.6% (active) | -43.7% (active) | 16.1% |
| NC(=O)Nc1ccc2ncnc(Nc3cccc(O)c3)c2c1 | 108% | 106% | 102% | 93.1% | 87.9% | 102% | 101% | 105% | 101% | 114% |
| Nc1cc2nc3ccccc3oc-2cc1=O | 18.2% | 38.8% | -86% (active) | 80.8% | 35.6% | 27.8% | -97.9% (active) | -75.2% (active) | -11.4% (active) | -56.2% (active) |
| O=c1c2sc3ncc(Cl)cc3c2nnn1-c1cccc(Cl)c1 | 87.5% | 75.9% | 70.1% | 98.2% | 59.9% | 82.7% | 96.3% | 96.8% | 52.9% | 90.5% |
| CCCCOc1ncnc2nc[nH]c12 | 108% | 96.3% | 95.7% | 99.8% | 106% | 107% | 105% | 104% | 103% | 111% |
| Nc1nc2ccc([C@@H]3Nc4ccc5[nH]ncc5c4[C@H]4[C@H]5CCC(C5)[C@H]43)cc2s1 | 29.7% | 5.7% (active) | -24.8% (active) | 30.8% | 23.8% | 6.63% (active) | 24.4% | -88.6% (active) | 40.7% | 23.8% |
| COc1cc(C)cc2oc3oc(=O)c(-c4csc(-c5cc6ccccc6oc5=O)n4)cc3c(=O)c12 | 114% | 110% | 113% | 99.3% | 110% | 104% | 99.9% | 99.2% | 94.6% | 109% |
| Cc1cc(-c2nnc(/C=C/c3ccc4c(c3)OCO4)o2)n[nH]1 | 44.3% | 23% | 51.3% | 86.8% | 85.1% | 74.3% | 70.9% | 69.5% | 52.5% | 71.5% |
| O=C(Nc1ccc(Oc2ccc(NC(=O)Nc3ccccc3Cl)cc2)cc1)Nc1ccccc1Cl | 38.9% | 45.9% | 58.2% | 115% | 24.6% | 1.99% (active) | 62.5% | 45.9% | 48.5% | -17.7% (active) |
| CCCCCCCCCCCCCCCC1=NCC[N+]1(CCO)CCO | 31.9% | 12.4% | 46.9% | 97.6% | 39.4% | 32.1% | 89.6% | 76.2% | 5.42% (active) | 115% |
| O=c1[nH]cnc2nc[nH]c12 | 107% | 97.9% | 90.8% | 107% | 103% | 135% | 102% | 102% | 98.4% | 97.9% |
| COc1ccc(C2CC(c3cccc(Nc4ccnc5cc(Cl)ccc45)c3)=NN2c2ccc(Cl)cc2)cc1 (stereo not given) | 42.5% | 64.2% | 79.7% | 94.8% | 65% | 60.7% | 53.4% | 9.78% (active) | 47.4% | 65.8% |
| CC(=O)N1N=C(c2ccc(C)cc2)CC1c1cn(-c2ccccc2)nc1-c1cccc(Nc2ccnc3cc(Cl)ccc23)c1 (stereo not given) | 62.2% | 47.7% | 102% | 83.4% | 14.9% | 99.8% | 73.8% | 82.2% | 10.4% | 51.9% |
| O=C1OCC2=C1C(c1cccc(Br)c1)c1cc3c(cc1N2CCO)OCCO3 (stereo not given) | 13.9% | 2.11% (active) | 28.5% | 31.6% | 6.01% (active) | 25.4% | 1.61% (active) | 27.3% | 23.5% | 51.7% |
| CSC1=NC(=Nc2c(C)cccc2C)C2(CCC(C(C)(C)C)CC2)N1c1ccc(Cl)cc1 (stereo not given) | 31.9% | 25.5% | 74.8% | 75.3% | 30.6% | 47.9% | 47.6% | 73.8% | 20.8% | 79.5% |
| CC(C)(C)c1ccc(Cn2c(-c3nonc3N)nc3ccccc32)cc1 | 49.1% | 41.6% | 61.7% | 77.4% | 64.5% | 67.4% | 74.9% | 69.5% | 70.2% | 72.7% |
| Cc1ccccc1N1C(c2ccccc2)=NNC12C=CC(=O)c1c(O)cccc12 (stereo not given) | 29.5% | 91.7% | 81.7% | 60.8% | 34.9% | 46.7% | -26.3% (active) | 12% | 7.11% (active) | 102% |
| COc1cc(C2CC(c3cccc(Nc4ccnc5cc(Cl)ccc45)c3)=NN2c2ccccc2)cc(OC)c1OC (stereo not given) | 67.1% | 59.7% | 79.2% | 90.9% | 78.8% | 55.2% | 62.1% | 9.18% (active) | 46.1% | 67.2% |
